# Data published in PubChem BioAssay AID1159580 (chemical genetic matrix, 2015).
# About 2,000 (36%) of roughly 5,500 compounds were called active. Not shown: some 18% with an inconclusive outcome. The list shows a part of the results. Values without a mark were called inactive. Rule as the data show it: active = normalized growth mostly below about 0.91 (no sharp cut-off); inconclusive = no clear call, values can overlap the other calls; inactive = mostly above about 0.92.
# Experiment: chemical genetic growth profiling, strain panel (AID 1159580);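 also: tested at 20 µM; growth read once vehicle control cultures reached saturation at 30 °C; 1 = growth at the plate median or of vehicle wells; lower values mean less growth of the strain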
# Conditions: S. cerevisiae deletion strains, growth OD
# [1] = locus YAR019C, strain CDC15, hits give low values
# [2] = locus YBL105C, strain PKC1, hits give low values
# [3] = locus YBR135W, strain CKS1, hits give low values
# [4] = locus YBR136W, strain MEC1, hits give low values
# [5] = locus YDL017W, strain CDC7, hits give low values
# [6] = locus YDL028C, strain MPS1, hits give low values
# [7] = locus YDL108W, strain KIN28, hits give low values
# [8] = locus YDL214C, strain PRR2, hits give low values
# [9] = locus YDR052C, strain DBF4, hits give low values
# [10] = locus YDR054C, strain cdc34, hits give low values
# [11] = locus YDR226W, strain ADK1, hits give low values
# [12] = locus YDR477W, strain SNF1, hits give low values
# [13] = locus YER123W, strain YCK3, hits give low values
# [14] = locus YER133W, strain GLC7, hits give low values
# [15] = locus YFL029C, strain CAK1, hits give low values
# [16] = locus YFR019W, strain FAB1, hits give low values
# [17] = locus YFR028C, strain CDC14, hits give low values
# [18] = locus YGR040W, strain KSS1, hits give low values
# [19] = locus YGR052W, strain FMP48, hits give low values
# [20] = locus YGR092W, strain DBF2, hits give low values
# [21] = locus YHR030C, strain SLT2, hits give low values
# [22] = locus YHR079C, strain IRE1, hits give low values
# [23] = locus YHR082C, strain KSP1, hits give low values
# [24] = locus YHR205W, strain SCH9, hits give low values
# [25] = locus YIL147C, strain SLN1, hits give low values
# [26] = locus YJL095W, strain BCK1, hits give low values
# [27] = locus YJL157C, strain FAR1, hits give low values
# [28] = locus YJR016C, strain ILV3, hits give low values
# [29] = locus YJR066W, strain TOR1 (second series), hits give low values
# [30] = locus YJR066W, strain TOR1, hits give low values
# [31] = locus YKL048C, strain ELM1, hits give low values
# [32] = locus YKL067W, strain YNK1, hits give low values
# [33] = locus YKL101W, strain HSL1, hits give low values
# [34] = locus YKL193C, strain SDS22, hits give low values
# [35] = locus YKL203C, strain TOR2, hits give low values
# [36] = locus YLR113W, strain HOG1, hits give low values
# [37] = locus YLR133W, strain CKI1, hits give low values
# [38] = locus YLR403W, strain SFP1, hits give low values
# [39] = locus YML070W, strain DAK1, hits give low values
# [40] = locus YMR001C, strain CDC5, hits give low values
# [41] = locus YMR205C, strain PFK2 (second series), hits give low values
# [42] = locus YMR277W, strain FCP1, hits give low values
# [43] = locus YNL006W, strain LST8, hits give low values
# [44] = locus YNL020C, strain ARK1, hits give low values
# [45] = locus YNL161W, strain CBK1, hits give low values
# [46] = locus YNL183C, strain NPR1, hits give low values
# [47] = locus YNL207W, strain RIO2, hits give low values
# [48] = locus YNL222W, strain SSU72, hits give low values
# [49] = locus YNL307C, strain MCK1 (second series), hits give low values
# [50] = locus YOL078W, strain AVO1, hits give low values
# [51] = locus YOL136C, strain PFK27, hits give low values
# [52] = locus YOR061W, strain CKA2, hits give low values
# [53] = locus YOR119C, strain RIO1, hits give low values
# [54] = locus YOR231W, strain MKK1, hits give low values
# [55] = locus YOR329C, strain SCD5, hits give low values
# [56] = locus YPL031C, strain PHO85, hits give low values
# [57] = locus YPL153C, strain RAD53, hits give low values
# [58] = locus YPL204W, strain HRR25, hits give low values
# [59] = locus YPL209C, strain IPL1, hits give low values
# [60] = locus YPL256C, strain CLN2, hits give low values
# [61] = locus YPR025C, strain CCL1, hits give low values
# [62] = locus YPR111W, strain DBF20, hits give low values
# [63] = strain NNK1, hits give low values
# [64] = strain TSCII, hits give low values
smiles,measurement,setting,value
CC(C)(C)C(=O)/C(C#N)=C/c1c(Cl)cccc1Cl,normalized growth,[1],0.366 (active)
same,normalized growth,[2],0.373 (active)
same,normalized growth,[3],0.894 (active)
same,normalized growth,[4],0.722 (active)
same,normalized growth,[5],0.695 (active)
same,normalized growth,[6],0.919
same,normalized growth,[7],0.957
same,normalized growth,[8],0.124 (active)
same,normalized growth,[9],0.915
same,normalized growth,[10],0.291 (active)
same,normalized growth,[11],0.913
same,normalized growth,[12],0.11 (active)
same,normalized growth,[13],0.105 (active)
same,normalized growth,[14],0.108 (active)
same,normalized growth,[15],0.315 (active)
same,normalized growth,[16],0.108 (active)
same,normalized growth,[17],0.575 (active)
same,normalized growth,[18],0.112 (active)
same,normalized growth,[19],0.136 (active)
same,normalized growth,[20],0.11 (active)
same,normalized growth,[21],0.111 (active)
same,normalized growth,[22],0.112 (active)
same,normalized growth,[23],0.137 (active)
same,normalized growth,[24],0.000694 (active)
same,normalized growth,[25],0.691 (active)
same,normalized growth,[26],0.104 (active)
same,normalized growth,[27],0.105 (active)
same,normalized growth,[28],0.64 (active)
same,normalized growth,[29],0.124 (active)
same,normalized growth,[30],0.131 (active)
same,normalized growth,[31],0.151 (active)
same,normalized growth,[32],0.129 (active)
same,normalized growth,[33],0.131 (active)
same,normalized growth,[34],0.506 (active)
same,normalized growth,[35],0.115 (active)
same,normalized growth,[36],0.165 (active)
same,normalized growth,[37],0.125 (active)
same,normalized growth,[38],0.0102 (active)
same,normalized growth,[39],0.122 (active)
same,normalized growth,[40],0.401 (active)
same,normalized growth,[41],0.142 (active)
same,normalized growth,[42],0.397 (active)
same,normalized growth,[43],0.341 (active)
same,normalized growth,[44],0.118 (active)
same,normalized growth,[45],0.402 (active)
same,normalized growth,[46],0.132 (active)
same,normalized growth,[47],0.359 (active)
same,normalized growth,[48],0.619 (active)
same,normalized growth,[49],0.105 (active)
same,normalized growth,[50],0.492 (active)
same,normalized growth,[51],0.116 (active)
same,normalized growth,[52],0.157 (active)
same,normalized growth,[53],0.115 (active)
same,normalized growth,[54],0.131 (active)
same,normalized growth,[55],0.513 (active)
same,normalized growth,[56],0.102 (active)
same,normalized growth,[57],0.115 (active)
same,normalized growth,[58],0.11 (active)
same,normalized growth,[59],0.495 (active)
same,normalized growth,[60],0.152 (active)
same,normalized growth,[61],0.652 (active)
same,normalized growth,[62],0.949
same,normalized growth,[63],0.265 (active)
same,normalized growth,[64],0.322 (active)
CS(=O)(=O)/C(C#N)=C/c1ccccc1OCc1c(Cl)cccc1Cl,normalized growth,[1],0.978
same,normalized growth,[2],0.958
same,normalized growth,[3],0.964
same,normalized growth,[4],0.958
same,normalized growth,"locus YBR160W, strain CDC28, hits give low values",0.954
same,normalized growth,[5],0.961
same,normalized growth,[6],0.956
same,normalized growth,"locus YDL101C, strain DUN1, hits give low values",0.958
same,normalized growth,[7],0.942
same,normalized growth,"locus YDL132W, strain cdc53, hits give low values",0.96
same,normalized growth,[8],0.926
same,normalized growth,[9],0.957
same,normalized growth,[10],0.975
same,normalized growth,[11],0.969
same,normalized growth,[12],0.943
same,normalized growth,[13],0.913
same,normalized growth,[14],0.953
same,normalized growth,"locus YFL009W, strain cdc4, hits give low values",0.977
same,normalized growth,[15],0.979
same,normalized growth,"locus YFR003C, strain YPI1, hits give low values",0.965
same,normalized growth,[16],0.961
same,normalized growth,[17],0.974
same,normalized growth,[18],0.91
same,normalized growth,[19],0.97
same,normalized growth,[20],0.934
same,normalized growth,[21],1.02
same,normalized growth,[22],1.03
same,normalized growth,[23],1.01
same,normalized growth,[24],0.916
same,normalized growth,[25],0.956
same,normalized growth,[26],0.976
same,normalized growth,"locus YJL128C, strain PBS2, hits give low values",0.918
same,normalized growth,[27],0.95
same,normalized growth,[28],0.973
same,normalized growth,[29],0.947
same,normalized growth,[30],1.04
same,normalized growth,[31],0.901
same,normalized growth,[32],0.942
same,normalized growth,[33],0.892
same,normalized growth,[34],0.968
same,normalized growth,[35],0.996
same,normalized growth,[36],0.866
same,normalized growth,[37],0.92
same,normalized growth,[38],0.885
same,normalized growth,[39],0.923
same,normalized growth,[40],0.966
same,normalized growth,[41],0.953
same,normalized growth,[42],0.978
same,normalized growth,[43],0.973
same,normalized growth,[44],0.926
same,normalized growth,[45],0.964
same,normalized growth,[46],1.02
same,normalized growth,[47],0.946
same,normalized growth,[48],0.966
same,normalized growth,[49],0.945
same,normalized growth,[50],0.962
same,normalized growth,[51],0.879
same,normalized growth,[52],0.922
same,normalized growth,[53],0.986
same,normalized growth,[54],0.948
same,normalized growth,[55],0.968
same,normalized growth,[56],0.934
same,normalized growth,[57],0.95
same,normalized growth,[58],0.897
same,normalized growth,[59],0.967
same,normalized growth,[60],0.979
same,normalized growth,[61],0.969
same,normalized growth,"locus YPR106W, strain ISR1, hits give low values",0.948
same,normalized growth,[62],0.924
same,normalized growth,[63],0.966
same,normalized growth,[64],0.962
